Rab9 prom act: activates the Rab9 promoter. Huh7 Rab9 promoter-luciferase reporter, luminescence, 24 h. 2.8% of 320,000 active. AID 485297. Potency, µM (top dose mostly 9.22 µM), for the others: at the top dose activation, negative = inhibition, most hits filed as activators; further: % of control where 0% means no effect; nearly all actives have a fitted effect of over 60% in size
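Huh7 cells stably carrying Rab9 promoter–luciferase reporter, plated 1500 cells/well, compound added after 2 h and incubated 24 h at 37 °C; luciferase luminescence then read after 10 min with detection reagent.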
SMN2 splice up: SMN2 splice variant enhancement. HEK293 SMN2-luciferase splicing reporter, luminescence, 30-36 h. Potency, µM (highest dose often 46.1 µM), inactives show top-dose activity change, positive = activation, most hits filed as activators. 2.8% of 210,000 active. AID 1458; further: % of control where 0% means no effect; nearly all actives have a fitted effect of over 55% in size
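qHTS luciferase splicing reporter: luminescence rises when SMN2 exon 7 is included in transfected HEK293 cells. Compound exposure lasted 30-36 h at 37C, with 4.5 mM final sodium butyrate as control, followed by a ONE-Glo read.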
ELG1 genotox: inducers of genotoxicity in HEK293T ELG1-luciferase cells. HEK293T ELG1-luciferase reporter, luminescence, 16 h. Potency, µM (highest dose often 46 µM), inactives show at the highest dose activity change, positive = activation, most hits filed as activators. 1.3% of 330,000 active; further: % of control where 0% means no effect; nearly all actives have a fitted effect of over 60% in size
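Genotoxic stress is detected as increased luminescence from luciferase-tagged ELG1 in HEK293T cells, measured with ONE-Glo after a 16 hr treatment at 37 °C.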
NPC1 prom act: activators of NPC1 promoter; Huh7 NPC1 promoter luciferase reporter, 24 h; Potency, µM (doses to about 9.22 µM), for inactives: at the highest dose activation, usual class: activators; 2.4% of 320,000 active; further: % of control where 0% means no effect; nearly all actives have a fitted effect of over 60% in size
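Huh7 cells stably carrying NPC1 promoter–luciferase, plated in Opti-MEM with 10% FBS for 2 h, were exposed to compound in DMSO for 24 h at 37 °C; luciferase reagent was added for 10 min and luminescence read.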
Luc counter: blocks Kinase-Glo luciferase, a counter-screen artifact | Q27757 | Kinase-Glo luciferase, ATP luminescence, 8 min | Potency, µM (titrated, usually from 38.3 µM), for inactives: at the top dose activity change, negative = inhibition, hits mostly inhibitors | 0.28% of 200,000 active; further: on the % scale 0 is the no-effect control and ±100 the full control effect; nearly all actives have a fitted effect of over 60% in size
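Substrate mix (final 50 mM imidazole pH 7.2, 50 mM KCl, 7 mM MgCl2, 10 uM ATP, 0.01% Tween 20, 0.05% BSA) plus pin-tool compound, then Kinase-Glo detection mix; 8 min ambient, luminescence read.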
FLuc counter: inhibits or activates purified firefly luciferase, miR-21 counter-screen | P08659 | purified FLuc, Km substrates, luminescence inhibition | Potency, µM (highest dose often 57.5 µM), inactives show at the top dose activity change, negative = inhibition, usual class: inhibitors | 6.9% of 360,000 active | AID 588342;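 further: plate controls were vehicle for no effect and reference inhibitor for full effect; nearly all actives have a fitted effect of over 55% in size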
Target sequence (P08659 whole entry, looked up): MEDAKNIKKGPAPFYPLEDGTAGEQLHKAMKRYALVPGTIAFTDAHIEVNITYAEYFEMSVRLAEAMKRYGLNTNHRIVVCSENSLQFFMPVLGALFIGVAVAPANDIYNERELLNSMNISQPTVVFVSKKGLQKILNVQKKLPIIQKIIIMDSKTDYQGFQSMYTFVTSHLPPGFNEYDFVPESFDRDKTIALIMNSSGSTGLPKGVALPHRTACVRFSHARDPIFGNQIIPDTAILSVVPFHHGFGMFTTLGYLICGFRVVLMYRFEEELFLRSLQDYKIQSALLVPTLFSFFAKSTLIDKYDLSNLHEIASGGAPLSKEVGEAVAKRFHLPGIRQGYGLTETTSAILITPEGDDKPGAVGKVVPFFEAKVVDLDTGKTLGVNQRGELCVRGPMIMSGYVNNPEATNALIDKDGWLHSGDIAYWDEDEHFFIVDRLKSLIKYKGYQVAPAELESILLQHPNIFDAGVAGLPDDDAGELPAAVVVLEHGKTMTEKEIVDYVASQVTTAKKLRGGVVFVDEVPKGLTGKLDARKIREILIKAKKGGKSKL
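Purified P. pyralis luciferase, 10 nM final, with Km-level 10 uM D-luciferin and 10 uM ATP in 50 mM Tris acetate pH 7.5, 10 mM Mg acetate, 0.01% Tween-20, 0.05% BSA; 6-point qHTS titration about 60 µM downward; luminescence read.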
An asterisk follows results filed as active; ? = inconclusive; . = no result shown. The list is not random: actives were taken first. Their share in the collection is about 7.3%. The call rests on the fitted dose curve; in most records, active means well fitted curve in the direction sought with a large enough effect; inconclusive means small, poorly fitted or top-dose-only effect, or another doubt; inactive means no such curve, though single readings can be large; an effect the other way counts as inactive or inconclusive. Potency means the concentration at half of the fitted maximal effect.

SMILES	Rab9 prom act	SMN2 splice up	ELG1 genotox	NPC1 prom act	Luc counter	FLuc counter
Cc1ccc(/C(N)=N/OC(=O)c2ccc(Cl)cc2Cl)cc1	2.5µM*	11µM*	?	3.2µM*	-4%	1.1µM*
O=C(NCCc1ccccc1)c1ccc(-c2ccc(F)cc2)o1	1%	5%	0%	-6%	2%	21µM*
COc1cccc(NC(=O)Nc2ccc(C)c(Cl)c2)c1	2.8µM*	13µM*	?	?	-1%	2.7µM*
Cc1cnc(NC(=O)c2ccc(-c3ccc([N+](=O)[O-])cc3)o2)s1	-4%	.	0%	-4%	.	-4%
CC(C)CCNc1nc(Nc2ccccc2)c2cnn(C)c2n1	.	.	.	.	.	-7%
Cc1ccc(N=Cc2c(O)[nH]c3ccccc23)c([N+](=O)[O-])c1	0.56µM*	22%	?	?	-9%	?
Cc1ccc2nc(-c3cccc(Br)c3)cc(C(=O)NC3=NCCS3)c2c1	0%	9%	-9%	-1%	3%	5.4µM*
Cc1onc(-c2ccccc2)c1C(=O)Nc1nc2c(s1)CCCC2	-4%	-10%	4%	4%	-7%	-2%
Cc1ccc(C(=O)Nc2nc3ccc(S(C)(=O)=O)cc3s2)cc1C	12%	.	10%	14%	.	-1%
Nc1nonc1C(=O)NCCNCc1ccccc1F	.	4%	.	.	.	0%
Cc1ccc(C2/C(=C(/O)c3cnn(-c4ccccc4)c3C)C(=O)C(=O)N2CCN2CCOCC2)o1 (centres undefined)	2.8µM*	-52%	5.8µM*	3.5µM*	2%	21µM*
O=C(CCCN1C(=O)/C(=C/c2ccccc2Cl)SC1=S)NNC(=O)c1ccccc1Cl	-27%	-35%	-3%	-21%	-6%	7.6µM*
Cc1cc(F)ccc1S(=O)(=O)Nc1ccc2oc3c(c2c1)CC(C)CC3 (centres undefined)	.	-58%	.	.	.	-12%
O=C(Nc1ccccn1)c1ccc(S(=O)(=O)N2CCCCCC2)cc1	?	.	9.2µM*	?	.	17µM*
CC(=O)c1cnc2c(-c3ccc(Cl)cc3)cnn2c1C	?	13µM*	?	22%	-2%	?
COc1ccc(OC)c2c1sc(=NC(=O)c1ccco1)n2C	4%	28%	?	17%	-2%	-2%
NC(=O)c1c(NC(=O)CSc2nnc(Cc3ccccc3)n2Cc2ccco2)sc2c1CCC2	-10%	-47%	-22%	-3%	-3%	4%
COc1ccc2[nH]c(=O)c(CNc3ccccc3C)cc2c1	1%	.	5%	-1%	.	?
CCOc1cccc(C=Nc2cc(C)cc(C)c2O)c1O	9%	14%	3%	3%	-3%	27µM*
O=C(O)c1cccc([N+](=O)[O-])c1C(=O)Nc1nc2ccccc2s1	3%	14%	0%	1%	-1%	-20%
CCN(CC)CCCNC(=O)CCC(=O)NNc1nc2ccccc2c2nc(C)nn12	-11%	-11%	5%	0%	-5%	0%
Cc1ccc(SCC(=O)N=C2NC(=O)CS2)cc1	3%	.	1%	-15%	.	15µM*
O=C(Oc1ccc(-c2cnc3ccccc3n2)cc1)c1ccco1	?	?	16µM*	?	?	0.27µM*
O=C(Nc1ccccc1)Nc1nccs1	25%	?	-1%	16%	-2%	24µM*
Cc1ccc(N2CCN(C(=S)c3ccc(-c4cccc([N+](=O)[O-])c4)o3)CC2)cc1	0%	-11%	-1%	3%	3%	-12%
O=C(O)CN1CCN(Cc2ccccc2Cl)C1=O	-1%	-13%	-1%	-3%	-2%	-2%
COc1ccc(/C(C)=N/NC(=O)OC(C)(C)C)cc1[N+](=O)[O-]	9%	.	12%	1%	.	1%
